In the library only some 2.7% were active in any assay of this set; here they are far more common.
NadD block = inhibitors of S. aureus NadD, primary screen, biochemical, colorimetric, uHTS. inhibition, % at 20 µM. Nicotinate-nucleotide adenylyltransferase NadD (Staphylococcus aureus N315). AID 602399, 2012. purified NadD enzyme, colorimetric absorbance read-out. 0.78% of 360,000 active; in the data active = inhibition above about 26%
MsrA inh = bovine MsrA enzyme inhibitors, primary screen, biochemical, absorbance, HTS; purified bovine MsrA, absorbance read-out; inhibition, % at 15.5 µM; 0.75% of 360,000 active
rCAG binder = binders of r(CAG) RNA repeats, primary screen, biochemical, fluorescence | r(CAG) RNA repeat, TO-PRO-1 dye displacement fluorescence | inhibition, % at 3 µM | 1.3% of 370,000 active;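 active = inhibition above the plate cutoff, the mean of all test compounds on that plate plus 3 SD, cut at about 35% in these data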;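 also: higher means more dye released from RNA so lower well fluorescence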
MsrA act = bovine MsrA enzyme activators, primary screen, biochemical, absorbance, HTS; Methionine sulfoxide reductase A (Bos taurus); purified bovine MsrA, absorbance read-out; activation, % at 10.6 µM; 0.3% of 360,000 active; AID 602163, 2012; in the data active = activation above about 7.5%
MsrA inh confirm = bovine MsrA inhibitors, retest, confirmation, biochemical, absorbance, HTS. shares compounds with MsrA inh. purified bovine MsrA, absorbance read-out. inhibition, % at 15.5 µM. 41% of 2,300 active. AID 651822, 2012;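 also: coupled to thioredoxin reductase with NADPH and selenocystamine and DMSO as substrate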
A number is an active result; . = inactive; / = not tested or not shown. Rule as the data show it, unless noted: active = inhibition above about 4.5%; inactive = the rest.

SMILES | NadD block | MsrA inh | rCAG binder | MsrA act | MsrA inh confirm
O=C(Nc1ccccc1)Nc1sccc1-c1nc2ccccc2s1 | . | . | . | . | /
N#Cc1cc(NC2CCCC2)c([N+](=O)[O-])cc1C#N | . | 43 | . | . | .
COc1ccc(/C=N/NC(=S)Nc2c(C)n(C)n(-c3ccccc3)c2=O)cc1OC | . | 5.2 | . | . | .
COc1cc(NS(=O)(=O)c2ccc(NS(=O)(=O)c3ccccc3)cc2)nc(OC)n1 | . | . | . | . | /
Cc1ccc(S(=O)(=O)N2[C@@H](c3ccc(Br)cc3)C(C(=O)O)=CC[C@H]2c2ccc(C(C)C)cc2)cc1 | . | . | . | . | /
COc1ccc(-c2[nH]ncc2CN2CCCC2c2nonc2C)c(F)c1 (stereo unspecified) | . | 8.4 | . | . | .
N#C/C(=C\c1ccc(-c2cccc(C(F)(F)F)c2)o1)C(=O)Nn1cnnc1 | . | 4.8 | . | . | .
CN(/N=C/C=C/c1ccccc1)c1cc(=O)n(C)c(=O)[nH]1 | . | 12 | . | . | 9.1
COc1ccc(/C=C(\C#N)c2n[nH]c(Cn3cncn3)n2)cc1 | . | 5.7 | . | . | 5.2
CC1(C)CC(=O)c2sc(NC(=O)CN3CCCCC3)nc2C1 | . | 5.2 | . | . | .
COc1cccc(/C=N/NC(=S)Nc2cccc(C(=O)O)c2)c1 | . | . | . | . | /
Cc1cccc(C)c1NC(=O)C1(C)CSCC(=O)N1Cc1cccc(C(F)(F)F)c1 (stereo unspecified) | / | . | . | / | /
O=C(CSc1nc(C2CC2)nc2sc3c(c12)CCCC3)NCc1ccco1 | . | . | . | . | /
CCCCNC(=S)N(C)/N=C/c1ccc(OCC(=O)Nc2ccc(OC)cc2)c(OC)c1 | . | 6.5 | . | . | .
CCOc1cc(/C=N/NC(=O)C(OC)c2ccccc2)ccc1O (stereo unspecified) | . | . | . | . | /
CCOc1ccc(NC(=O)CN2C(=O)NC(C)(c3ccc4c(c3)OCCCO4)C2=O)cc1OCC (stereo unspecified) | . | . | . | . | /
Cn1cnnc1SCC(=O)NNC(=O)COc1ccc(Cl)cc1 | . | . | . | . | /
Cc1ccc(NC(=O)CSc2cccc[n+]2[O-])c([N+](=O)[O-])c1 | . | . | . | . | /
COc1ccc2nc(C)cc(N/N=C/c3ccc(F)cc3)c2c1 | . | 42.0 | . | . | 53.8
Cc1cccc(NC(=O)CSc2nnc(C3CC3)n2CC2CCCO2)c1 (stereo unspecified) | . | . | . | . | /
CCOc1ccc(NC(=O)CN(C)C(=O)C2CSC3(C)CCC(=O)N23)cc1OCC (stereo unspecified) | . | . | . | . | /
CN(Cc1ccccc1)c1ncc(C=O)s1 | . | 7.5 | . | . | 5.8
COc1ccc(C2/C(=C(/O)c3ccc4c(c3)CC(C)O4)C(=O)C(=O)N2CCCN2CCOCC2)cc1 (stereo unspecified) | . | . | . | . | /
CN(C)c1ccccc1-c1cc(NC=O)c2ncc(-c3cccc(C(F)(F)F)c3)n2c1 | . | . | . | . | /
CCN(c1ccccc1)c1nc2nonc2nc1NCCO | . | 13 | . | . | 9.4
SMILES | NadD block | MsrA inh | rCAG binder | MsrA act | MsrA inh confirm
CCc1nc(N)c(C#N)c(-c2cccnc2)c1C | . | 4.7 | . | . | .
O=C(COC(=O)CCc1nc2ccccc2c(=O)[nH]1)Nc1ccc2c(c1)OCO2 | . | . | . | . | /
COc1ccc(/C=C\C(=O)c2c(O)ccc3c(C)cc(=O)oc23)cc1 | . | 5.3 | . | . | .
CN(C)/C=C1\N=C(c2cccs2)OC1=O | . | 7.7 | . | . | 5.5
O=Cc1ccc(F)c([B-](F)(F)F)c1 | . | . | . | . | /
Cc1c(NC(=S)N/N=C/C=C/c2ccccc2)c(=O)n(-c2ccccc2)n1C | . | 6.4 | . | . | 6.8
O=C(N/C=N/OCc1ccc(Cl)cc1Cl)NOCc1ncc(C(F)(F)F)cc1Cl | . | 15 | . | . | 11
CCOC(=O)c1sc(/N=C/c2ccc(O)cc2O)cc1C | . | 5.3 | . | . | .
CN(C)c1ccc(C(=O)N/N=C/c2ccccn2)cc1 | . | 7.4 | . | . | .
COc1ccc(/C=C/C(=O)c2cc(Br)ccc2O)cc1OC | . | . | . | . | /
CCOc1cc(/C=C2\SC(=S)N(Nc3ccccc3)C2=O)ccc1O | . | . | . | . | /
Cc1cc(-c2nc3ccccc3s2)ccc1N | . | 4.7 | . | . | .
COc1cccc(C(=O)Nc2cc(NC(=O)c3cccs3)ccc2C)c1OC | . | . | . | . | /
CCc1nnc(NC(=O)/C=C/c2ccco2)s1 | . | 6.8 | . | . | 6.2
COc1ccc(-c2cc(=O)oc3c(C)c(OC(C)C(C)=O)ccc23)cc1 (stereo unspecified) | . | 22 | . | . | 16
O=C(N/N=C/C(Cl)=C/c1ccccc1)c1ccncc1 | . | 4.9 | . | . | .
COc1cc(/C=N/NC(=O)c2cc(-c3cccs3)nc3ccccc23)ccc1O | . | 4.9 | . | . | .
COc1cc(/C=N/NC(N)=O)cc([N+](=O)[O-])c1O | . | 4.7 | . | . | .
Cc1nc2c3ccccc3nc(NNC(=O)CCC(=O)N3CCCC(C)C3)n2n1 (stereo unspecified) | . | . | . | . | /
CN1CCN(c2ncnc3c2ncn3[C@H]2CN(Cc3cccs3)C[C@@H](CO)O2)CC1 | . | . | . | . | /
CCSc1nnc(NC(=O)c2cccs2)s1 | . | 5.2 | . | . | .
CC12CCC(C(=O)NCc3ccc(F)cc3)(OC1=O)C2(C)C (stereo unspecified) | . | . | . | . | /
O=C(N/C(=C/c1ccc([N+](=O)[O-])cc1)C(=O)N1CCOCC1)c1ccco1 | . | 4.9 | . | . | .
COc1cc(/C=N/NC(=O)c2cc(-c3cccc(OC(C)C)c3)nc3ccccc23)ccc1O | . | . | . | . | /
CCn1c(CNC(=O)c2ccccc2F)nnc1SCC(=O)NC1CCCCC1 | . | . | . | . | /
SMILES | NadD block | MsrA inh | rCAG binder | MsrA act | MsrA inh confirm
CC(=O)c1ccc(COC(=O)c2cc3ccccc3oc2=O)cc1 | . | 8.3 | . | . | .
COc1cc(C(=O)C(=O)c2ccc(O)c(OC)c2)ccc1O | . | 6.4 | . | . | .
Clc1ccccc1-c1ccc(/C=N/n2cnnc2)o1 | . | 5.7 | . | . | 5.5
COc1cc(OC)cc(C(=O)NCC(=O)NCCN2C(=O)S/C(=C\c3ccc4c(c3)OCO4)C2=O)c1 | . | . | . | . | /
O=C(c1cc(-c2ccccc2)nn1-c1ccccc1)N1CCN(S(=O)(=O)c2c(F)cccc2F)CC1 | . | . | . | . | /
CC1(C)CC(=O)c2sc(NS(=O)(=O)c3ccc(F)cc3)nc2C1 | . | 5.3 | . | . | .
O=C(O)CN1C(=O)/C(=C\c2cccc(OC(=O)c3ccco3)c2)SC1=S | . | . | . | . | /
CCc1ccc(S(=O)(=O)Nc2cc(SCC(=O)O)c(O)c3ccccc23)cc1 | . | . | . | . | /

High-throughput results as filed in PubChem BioAssay.
